“And” between values parts separate entries of the source, which are not always exact repeats. Equal entries are not always repeated. Records with an inconclusive call do not appear. Entries that show only a call come without a potency. Some compounds were tested as several samples or in several runs, with calls that do not always agree. The source made the active and inactive calls. Calls follow the shape of the dose curve; as a rule, active = well fitted curve in the direction sought with a large enough effect in the repeat runs; inconclusive = weak or mixed curves; inactive = no such curve, though single readings can be large; an effect the other way counts as inactive or inconclusive.
Potency is read from the fitted curve at half-maximal effect.

One experiment can be described thus: A CellTox Green Cytotoxicity Assay to monitor cytotoxicity in HepG2 cells - 8 hour (AID 1224890). Also: nearly all actives have a fitted effect of over 45% in size. The conditions noted are these: CellTox Green fluorescence; series mostly up to 76.8 µM. The gist of the method: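 Real-time cytotoxicity: fluorescence of a cell-impermeant cyanine dye binding DNA of dead HepG2 cells, measured repeatedly (0–40 h) during compound exposure at 37 C. Cells seeded 600/well with reagent, dosed after 5 h.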
In the case of `O=[N+]([O-])c1ccc(O)cc1`, the Potency result is “inactive”. `O=C1OC(c2ccc(O)cc2)(c2ccc(O)cc2)c2ccccc21`: the Potency entry is “inactive”.

With `N[C@@H](Cc1c[nH]c2ccccc12)C(=O)O`, the Potency entry is “inactive”. As for `NC(=O)c1ccc([N+](=O)[O-])cc1Cl`, the Potency entry was “inactive”. For the molecule `CN(C)C=O`, the Potency entry was “inactive”. For the molecule `C=C(C)OC(C)=O`, the Potency entry is “inactive”. Turning to `CC(=O)/C=C/C1=C(C)CCCC1(C)C`, the Potency entry was “inactive”. Consider `c1ccc2[nH]c(-c3cscn3)nc2c1`, for which the Potency result is “inactive”. The same measure, in the same setting: the result for `CC1=C(/C=C/C(C)=C/C=C/C(C)=C/C(=O)O)C(C)(C)CCC1` reads “inactive”; that for `CCCCC/C(C=O)=C\c1ccccc1`, “inactive”. Turning to `Cc1cccc(C)c1O`, the Potency entry is “inactive”.

`Cc1cccc(Nc2cc(Cl)nc(SCC(=O)O)n2)c1C`: the Potency entry is “inactive”. Take `CC(C)CC(C)CC(O)CC(C)C` (centres undefined): the Potency entry is “inactive”. Consider `CC(=O)CCC(C)C`, for which the Potency result was “inactive and 43.6 µM (active)”. As to `C[C@]12CC[C@@H]3c4ccc(O)cc4CC[C@H]3[C@@H]1CCC2=O`, the Potency result was “inactive”.

As to `COc1ccccc1NC(=O)CC(C)=O`, the Potency result was “inactive”. `COc1ccccc1O`: the Potency entry is “inactive”. Still for that read-out and setting: the result for `O=C(O)CCCCC1CCSS1` (centres undefined) reads “inactive”.

With `C#C[C@]1(O)CC[C@H]2[C@@H]3CCc4cc(O)ccc4[C@H]3CC[C@@]21C`, the Potency entry is “inactive”. In the case of `CCCCOCCOCCOC(C)=O`, the Potency entry was “inactive”. Regarding `COc1ccc(O)cc1`, the Potency result is “inactive”. With `COc1cc2c(c(OC)c1OC)-c1ccc(OC)c(=O)cc1[C@@H](NC(C)=O)CC2`, the Potency result is “inactive”.

In the case of `C[C@]12CC[C@@H]3c4ccc(O)cc4C[C@@H](CCCCCCCCCS(=O)CCCC(F)(F)C(F)(F)F)[C@H]3[C@@H]1CC[C@@H]2O` (some centres undefined), the Potency result was “inactive”. On the same count and under the same terms, the result for `CO[C@H]1C=CO[C@@]2(C)Oc3c(C)c(O)c4c(O)c(c(/C=N/N5CCN(C)CC5)c(O)c4c3C2=O)NC(=O)/C(C)=C\C=C[C@H](C)[C@H](O)[C@@H](C)[C@@H](O)[C@@H](C)[C@H](OC(C)=O)[C@@H]1C` reads “inactive”. Take `COC(=O)C1CCC(C(=O)OC)CC1` (centres undefined): the Potency result was “inactive”.

As for `COCC(C)N` (centres undefined), the Potency result is “inactive”. On to `O=C1CCCCCN1`, for which the Potency result was “inactive”. Turning to `NC(=O)OCC(COC(N)=O)c1ccccc1`, the Potency entry is “inactive”. Same read-out and setting: next, `CCCCOC(=O)CCCCCCCCC(=O)OCCCC`: “inactive”.

As to `NC(=O)NO`, the Potency entry is “inactive”.

The next experiment in a line: qHTS assay to identify small molecule antagonists of the estrogen receptor alpha (ER-alpha) signaling pathway using the BG1 cell line in the presence of 0.1 nM 17-beta-estradiol - cell viability counter screen (AID 1259241). Also: nearly all actives have a fitted effect of over 40% in size. The conditions noted are these: VM7Luc4E2 (BG1) viability, CellTiter-Fluor protease, 22 h, 0.1 nM estradiol agonist added; series mostly up to 92.4 µM. In outline:
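VM7Luc4E2, 4,000 cells/well, phenol red-free medium + 10% charcoal-stripped FBS; 24 hr plating; cpd + 0.1 nM E2 final, 22 hr 37C/5% CO2; CellTiter-Fluor 30 min, fluorescence.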
(In general: Quantitative high-throughput screening tests each substance at several concentrations.)
Regarding `O=[N+]([O-])c1ccc(O)cc1`, the Potency is 56.6 µM (active). Turning to `N[C@@H](Cc1c[nH]c2ccccc12)C(=O)O`, the Potency result is “inactive”.

Take `NC(=O)c1ccc([N+](=O)[O-])cc1Cl`: the Potency entry is “inactive”. On to `CN(C)C=O`, for which the Potency result was “inactive”. On to `C=C(C)OC(C)=O`, for which the Potency entry was “inactive”.

Turning to `CC(=O)/C=C/C1=C(C)CCCC1(C)C`, the Potency result was “inactive”. Regarding `CC1=C(/C=C/C(C)=C/C=C/C(C)=C/C(=O)O)C(C)(C)CCC1`, the Potency entry is “inactive”. As to `CCCCC/C(C=O)=C\c1ccccc1`, the Potency result was “inactive”. For `CC(C)CC(C)CC(O)CC(C)C` (centres undefined), the Potency result is “inactive”. On to `CC(=O)CCC(C)C`, for which the Potency entry is “inactive”.

For the molecule `C[C@]12CC[C@@H]3c4ccc(O)cc4CC[C@H]3[C@@H]1CCC2=O`, the Potency result is “inactive”. For the molecule `COc1ccccc1NC(=O)CC(C)=O`, the Potency result is “inactive”. Still for that read-out and setting: next, `C#C[C@]1(O)CC[C@H]2[C@@H]3CCc4cc(O)ccc4[C@H]3CC[C@@]21C`: “inactive”. Still for that read-out and setting: next, `CCCCOCCOCCOC(C)=O`: “inactive”; `CO[C@H]1C=CO[C@@]2(C)Oc3c(C)c(O)c4c(O)c(c(/C=N/N5CCN(C)CC5)c(O)c4c3C2=O)NC(=O)/C(C)=C\C=C[C@H](C)[C@H](O)[C@@H](C)[C@@H](O)[C@@H](C)[C@H](OC(C)=O)[C@@H]1C`: 27.4 µM (active) and 19.6 µM (active) and 13.3 µM (active).

Take `COC(=O)C1CCC(C(=O)OC)CC1` (centres undefined): the Potency entry was “inactive”. Turning to `O=C1CCCCCN1`, the Potency result is “inactive”.

Turning to `CCCCOC(=O)CCCCCCCCC(=O)OCCCC`, the Potency entry was “inactive”. Turning to `NC(=O)NO`, the Potency entry is “inactive”.
